Bioassay records (PubChem)
Most compounds without a hit are left out; they make up all but 1.5% or so of the library.
NOD2-RIPK2 inh = blocks binding of human NOD2 to RIPK2 | O43353 | CHO BLA complementation NOD2-RIPK2, CCF4 ratio | inhibition, % at 4.98 µM | actives 0.38% (n = 360,000); in the data active means inhibition above about 21%;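 further: 0% = vehicle only and 100% = reference blocker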
Target sequence (O43353 whole entry, looked up): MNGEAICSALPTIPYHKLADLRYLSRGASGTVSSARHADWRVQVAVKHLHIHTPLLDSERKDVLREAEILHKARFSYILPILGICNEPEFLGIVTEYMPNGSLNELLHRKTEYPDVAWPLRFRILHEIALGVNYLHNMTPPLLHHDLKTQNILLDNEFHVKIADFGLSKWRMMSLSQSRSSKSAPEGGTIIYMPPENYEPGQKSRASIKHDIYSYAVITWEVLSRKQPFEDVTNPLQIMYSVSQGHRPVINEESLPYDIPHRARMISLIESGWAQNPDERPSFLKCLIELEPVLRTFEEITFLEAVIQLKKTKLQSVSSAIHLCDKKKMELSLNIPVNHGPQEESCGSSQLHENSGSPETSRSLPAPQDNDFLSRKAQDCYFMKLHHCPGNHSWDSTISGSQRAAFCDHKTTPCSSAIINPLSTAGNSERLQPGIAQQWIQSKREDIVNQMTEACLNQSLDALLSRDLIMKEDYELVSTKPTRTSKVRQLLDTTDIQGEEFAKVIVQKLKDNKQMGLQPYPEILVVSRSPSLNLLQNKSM
TLR4-MyD88 BLA = inhibitors of human TLR4-MyD88 binding | HeLa CL3-4 TLR4/MyD88 BLA complementation, FRET ratio | actives 0.18% (n = 200,000) | inhibition, % at 8.4 µM | AID 861; in the data active means inhibition above about 25%;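 further: 0% = vehicle and 100% = reference inhibitor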
Myeloid diff 2 = myeloid differentiation induction; ER-HoxA9 myeloid progenitors, lysozyme-GFP differentiation, flow cytometry; calls only at 10 µM; actives 1% (n = 360,000); AID 624256;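 active means normalized GFP-positive differentiation at or above the plate's own cutoff, the solvent-only control mean plus 3 SD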;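 further: cells exposed to compound for four days before flow analysis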
TLR9-MyD88 block = TLR9-MyD88 interaction inhibition; CHO BLA complementation TLR9-MyD88, CCF4 FRET ratio; inhibition, % at 4.98 µM; actives 0.21% (n = 340,000); AID 504734;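 active means inhibition above the mean over all tested compounds plus 3 SD, cut at about 21% in these data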;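 further: 0% = DMSO only wells and 100% = clavulanate BLA inhibitor control wells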
Myeloid diff CP1 = myeloid differentiation induction | shares compounds with Myeloid diff 2 | ER-HoxA9 myeloid progenitors, GFP/Mac1 double-positive flow | calls only | actives 2% (n = 2,300) | AID 651706;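 active means share of green or green-and-red cells above 9 and 9% in run 1 or 4 and 3% in run 2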
GFP autofluor = counter-screen for myeloid differentiation promoters: compound fluorescence; shares compounds with Myeloid diff 2; ER-HoxA9 myeloid progenitors, no estrogen, GFP autofluorescence flow cytometry; vehicle wells 0%, positive control 100%; fluorescence response, % (test concentration not listed); actives 7.4% (n = 2,300);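 active means over 5% cells positive for green fluorescent reporter, or over 2% positive for both it and APC stain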;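 further: range taken on the double positive population between DMSO and positive control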
* marks the source's active call; other numbers are inactive results; i = inactive; ? = inconclusive; . = no result given; + = active, no number.

SMILES	NOD2-RIPK2 inh	TLR4-MyD88 BLA	Myeloid diff 2	TLR9-MyD88 block	Myeloid diff CP1	GFP autofluor
CC1(C)CC(=O)C=C(Nc2ccccc2N)C1	6	.	i	-8	.	.
CCOC(=O)C1(C)CCCN1C(=O)c1sccc1C (stereo not given)	-2	.	i	.	.	.
COc1cccc(CN2CCC(C(=O)NC(C)c3cccc4ccccc34)CC2)c1 (stereo not given)	-2	.	i	.	.	.
CCCCn1c(N)c(N(CC(C)C)C(=O)c2cc3ccccc3cc2OC)c(=O)[nH]c1=O	-12	.	i	-1	.	.
Cc1cc(C)nc(/N=C(\N)Nc2ccccc2-c2ccccc2)n1	-2	2	+	-6	i	0
O=[N+]([O-])c1cccc(/C(=N/N=C/c2ccccc2Br)C23CN4CN(CN(C4)C2)C3)c1	5	-20	+	-9	i	0
Cc1cccc(C)c1NC(=O)C(c1ccnc2ccccc12)N1CCN(CCN(C)C)CC1 (stereo not given)	-10	.	i	.	.	.
Cc1nc(N(C)C2CCCCC2)c2nnn(Cc3ccc(F)cc3)c2n1	1	.	i	1	.	.
Cc1noc(C)c1S(=O)(=O)Nc1ccc2c(c1)C(=O)N([C@H](C)CO)C[C@H](C)[C@@H](CN(C)C(=O)CCCN(C)C)OCCCC[C@@H](C)O2	-11	.	i	5	i	0
Cc1nc(C(F)(F)F)nc(Nc2ccc(Br)cc2)c1C#N	1	1	i	-3	.	.
COc1cc2c3c(c1)C(C)CC(C)(C)N3C(=O)C2=O (stereo not given)	17	13	i	8	.	.
Cn1cc(CN2CCC(C(=O)NC(c3ccc(-c4ccccc4)cc3)c3cnccn3)CC2)c2ccccc21 (stereo not given)	2	.	?	.	.	.
COc1ccc(NC(=O)N(C)C[C@H]2Oc3ccc(NC(=O)CCN4CCOCC4)cc3C(=O)N([C@H](C)CO)C[C@@H]2C)cc1	-6	.	i	4	i	3
O=[N+]([O-])c1ccc(Sc2nnnn2-c2ccccc2)c(Cl)c1	-5	0	+	-7	i	0
COc1ccc(CN2C(=O)C(CC(=O)NCCc3ccccn3)CC(C(=O)N3CCCCCC3)=C2C)cc1 (stereo not given)	-8	.	i	.	.	.
CC(C)c1cc(Cn2c3ccccc3c(=O)n2C(C)Cn2cc(-c3ccccc3)nn2)on1 (stereo not given)	-5	.	i	.	.	.
CC(C)Nc1nc(Nc2ccc(C(N)=O)cc2)c2sccc2n1	2	.	i	.	.	.
O=C(/C=C/[C@H]1O[C@@H](n2ccc(=O)[nH]c2=O)[C@H](O)[C@@H]1O)N[C@@H](Cc1ccccc1)C(=O)O	-2	.	i	.	.	.
COc1ccccc1CN(C)C[C@@H]1OCc2cnnn2CCCC(=O)N([C@@H](C)CO)C[C@H]1C	-3	.	i	-7	.	.
COc1ccc(C(C)(O)c2nc(-c3ccccc3OC)cs2)cc1 (stereo not given)	-2	.	i	.	.	.
CC(C)NC(=O)C1(C#N)C=C1c1ccccc1 (stereo not given)	-12	.	i	.	.	.
CNC[C@H](CC1CCCCC1)NC[C@H](CO)NCC1(c2ccccc2)CC1	-6	.	i	2	.	.
Nc1ccn([C@@H]2O[C@H](C(=O)N[C@H](CO)Cc3ccccc3)[C@@H](O)[C@H]2O)c(=O)n1	-8	.	i	.	.	.
Cn1cc(Cc2ccc(C(=O)NCc3ccccc3)cn2)c2ccccc21	7	.	i	.	.	.
COc1ccc(CC(=O)Nc2cc(S(=O)(=O)N3CCCCC3)ccc2OC(C)C)cc1OC	1	.	i	-3	.	.
SMILES	NOD2-RIPK2 inh	TLR4-MyD88 BLA	Myeloid diff 2	TLR9-MyD88 block	Myeloid diff CP1	GFP autofluor
O=C(Nc1ccccc1)c1cc(C2CCCCN2C(=O)OCCF)on1 (stereo not given)	-3	.	i	.	.	.
CCN(CC)C(=O)C1=C(C)N(Cc2ccc(C(C)(C)C)cc2)C(=O)C(CC(=O)NCCCN(C)C)C1 (stereo not given)	-4	.	i	7	i	0
CN(C)CCN(C(=O)c1ccccc1Cl)c1nc2c(Cl)cccc2s1	-2	4	+	6	i	1
O=[N+]([O-])c1cc([N+](=O)[O-])c2nonc2c1Nc1ccccc1O	6	.	+	15	i	4
O=C(c1ccc(N2C(=O)CCC2=O)cc1)N1CCCSC1=Nc1ccccc1	-7	.	i	-6	.	.
c1ccc2c(c1)Cn1nnnc1-2	4	9	i	-1	.	.
CCN(CC)CCNC(=O)c1ccc(NC(=O)/C=C/c2ccc3ccccc3n2)cc1	-5	.	+	5	i	0
CCOc1ccc(/C(O)=C2/C(=O)C(=O)N(c3nc(C)c(C)s3)C2c2ccco2)cc1 (stereo not given)	-8	-6	i	0	i	9.0*
CCOc1ccc(NC(=O)COC(=O)Cn2nc(C)c([N+](=O)[O-])c2C)cc1OCC	-2	.	+	7	i	0
CC(=O)c1ccc(-c2cnc3c(NC=O)cc(-c4ccccc4Oc4ccccc4)cn23)cc1	-3	.	i	.	i	0
O=C(Nc1ccc(S(=O)(=O)N2CCCC2)cc1)C1CC(=O)N(CCc2ccccc2)C1 (stereo not given)	9	.	i	0	.	.
Cc1nn(-c2ccccc2)c2sc(C(=O)NNC(=O)COc3ccccc3)cc12	-4	-12	+	-10	i	0
O=C(c1ccc([N+](=O)[O-])s1)N1CCc2ccccc2C1	-11	-13	i	-7	.	.
CCCCNC(=O)c1nc(C2CCNCC2)oc1-c1ccccc1	-5	.	i	.	.	.
Cc1ccc2c(c1)c(N=O)c(O)n2Cc1ccc(Cl)cc1	1	17	i	13	.	.
CC[N+]1(CC)CC2=Cc3c(ccc4ccccc34)CC2C1 (stereo not given)	0	-2	+	-13	i	0
COc1ccc(NC(=O)CN(C)C(=O)CSc2nc3ccccc3s2)cc1	-5	.	i	5	i	0
CC1CCN(c2nc(CN3CCCCC3)nc3scc(-c4ccccc4)c23)CC1	2	4	i	-1	i	0
CCCCn1nnnc1C(c1cc2ccccc2o1)N1CCN(c2c(C)cccc2C)CC1 (stereo not given)	-3	.	i	.	.	.
COc1ccc(CC(=O)NC(=S)Nc2cccc(CO)c2)cc1	0	.	i	.	.	.
C/C(=N\Nc1ccccc1)c1c(O)cc(C)oc1=O	-20	-17	i	-2	.	.
COC(=O)C[C@H]1C=C[C@H](NC(=O)c2cccc(F)c2)[C@@H](CO)O1	-7	.	i	.	.	.
CCOC(=O)C1(C)CCCN1C(=O)c1cc(F)ccc1C (stereo not given)	0	.	i	.	.	.
Cc1ccc2c(c1)-c1c(cnn1CC(=O)Nc1ccccc1N1CCN(C)CC1)CO2	-13	8	i	-12	i	0
